Measured values reported in ChEMBL document CHEMBL3988442, “University of Dundee, Small-Polar-MMV Screening Library” (2021).
The whole screen tested about 48,000 compounds, of which about 13,000 (27%) showed an effect of 50% or more. Some of the results follow.

Test system: Wolbachia pipientis
Assay: Anti-Wolbachia Cell-Based Screen
Assay type: functional
Parameters: scale not given: in the data most compounds retested in dose-response had high values
Conditions: 5 µM

Row | SMILES | Percent Effect [%]
1 | COc1ccc(CN2C[C@@H]3CN(Cc4cccnc4)CCO[C@@H]3C2)cc1.O=C(O)C(F)(F)F.O=C(O)C(F)(F)F.O=C(O)C(F)(F)F | 13.72
2 | CSc1ccc(CNC(=O)NCC(O)c2cccc(F)c2)cc1 (stereo not given) | 106.1
3 | COc1ncnc2c1CCN(C(=O)NCc1cccc(F)c1)CC2 | -12.16
4 | CCN(CC)C(=O)NCCc1ccn(-c2ccccc2)n1 | 134.9
5 | COc1coc(CN2CCCC(CCc3c(F)cccc3F)C2)cc1=O (stereo not given) | 17.04
6 | CN(C)C(=O)c1n[nH]c2c1CCN(Cc1nccs1)C2 | 9.734
7 | Cc1occc1C(=O)N(CCN(C)C)Cc1ccccn1 | -8.298
8 | COCCN1CCC(NCc2ccc(C#N)cc2)C1 (stereo not given) | -5.015
9 | OC(CN1CCOCC1)CN1CCc2c(ncn2C2CC2)C1 (stereo not given) | 4.204
10 | O=C(C1CCS(=O)(=O)CC1)N1CCC(Cc2ccc(F)cc2)CC1 | -5.215
11 | CCOC(=O)C1(Cc2cccc(OC)c2)CCCN(Cc2ncc[nH]2)C1 (stereo not given) | 25.22
12 | Nc1nc2c(c(N3CCN(C(=O)c4cccs4)CC3)n1)CCCC2 | 3.246
13 | c1cc(C2CCN(C3CCCCC3)C2)n[nH]1 (stereo not given) | 99.9
14 | Cc1ncc(C(=O)N2CCC(N3C[C@@H](C)O[C@@H](C)C3)CC2)c(=O)[nH]1 | -16.5
15 | Cc1noc(C(C)C)c1C(=O)NCCN1CCOCC1 | 72.1
16 | O=S1(=O)CCN(c2nc(C3CC3)ns2)CC1 | -15.72
17 | CS(=O)(=O)N1CCc2[nH]cnc2C12CCN(C(=O)c1ccc[nH]1)CC2 | 5.069
18 | NC(=O)CN1CCCC(C(=O)N2CCC(Oc3ncccn3)CC2)C1 (stereo not given) | -4.684
19 | Cc1nnsc1C(=O)N1CCN(C(=O)C2CCC2)[C@@H]2CS(=O)(=O)C[C@@H]21 | 2.369
20 | CCc1cc(=O)[nH]c2nnc(SCC(=O)NC(C)C)n12 | 9.216
21 | Fc1cccc(CN2CCC(c3noc(-c4ccccn4)n3)CC2)c1F | 179
22 | NC[C@H]1CC[C@H](C(NC(=O)c2ccccc2)c2ccccn2)CC1 (stereo not given in full) | -1.705

Row | SMILES | Percent Effect [%]
23 | C[C@H](O)CNC(=O)c1cnc(-c2ccccc2)nc1O | -14.22
24 | CN(C)CC(=O)N1Cc2cc(-c3cc[nH]n3)ccc2C1c1cnco1 (stereo not given) | -12.12
25 | Cc1ccc2cc(C(=O)NCCn3nc4ccccn4c3=O)[nH]c2c1 | 12.5
26 | CN(Cc1cnn(C)c1)C(=O)C1COc2ccccc2C1 (stereo not given) | -7.691
27 | CN(Cc1c[nH]nc1-c1ccc(F)cc1F)Cc1nccn1C | -2.031
28 | NCC1CCN(c2nc(C3CCCC3)nc3c2CCNCC3)C1 (stereo not given) | 9.164
29 | COCc1ccccc1C(=O)N1CCC(CNC(=O)OC(C)(C)C)C1 (stereo not given) | -8.221
30 | Cc1cc2nc(C3CCCCC3)c(-c3ccnc(NCCO)n3)cn2n1 | 91.18
31 | COc1ccc(OC)c(C(=O)N2CCC(Nc3cccnc3)CC2)c1 | 94.46
32 | CCOCC(=O)N1C[C@@H](O)[C@H](N2CCN(c3ccccc3)CC2)C1 | 110.9
33 | CCc1ncc2c(n1)CN(CC(O)COc1ccc(C#N)cc1)CC2 (stereo not given) | -19.89
34 | O=C(COc1ccc2cccnc2c1)N1CCN[C@H]2CS(=O)(=O)C[C@H]21 | 2.711
35 | N#Cc1ccc(CN2CCc3sccc3C2)c(F)c1 | 2.911
36 | CC(Cn1cccn1)NC(=O)NCc1ccc(C(N)=O)cc1 (stereo not given) | 167.3
37 | Cc1nc(C)c(C)c(N2CCC3(CCOC3)C2)n1 (stereo not given) | 0.7248
38 | CC(C)Oc1ccc(CNC(=O)C2CCS(=O)(=O)C2)cn1 (stereo not given) | 23.43
39 | CCN1CCOC(CNc2nccc(OC)n2)C1 (stereo not given) | 1.918
40 | O=S(=O)(NCCCN1CC=CC1)c1cncc(Cl)c1 | -17.29
41 | Cc1nc2c(c(N3CCC(CN4CCCC4=O)CC3)n1)CCNCC2 | -1.611
42 | CCc1nn(C)c(Cl)c1CN1C[C@H](NC(=O)CCO)[C@@H](C(C)C)C1 | -7.141
43 | CCN(Cc1noc(CC(C)C)n1)Cc1ncccc1C(=O)O | 0.41
44 | Cc1cc(-c2cc(N)c(=O)n(CC(=O)NC3CCCCC3)n2)c(C)o1 | 117.4

Row | SMILES | Percent Effect [%]
45 | CS(=O)(=O)N1C[C@H]2CCC[C@@]2(COCC2CCOCC2)C1 | -10.38
46 | CC(C)(C)NC(=O)CN1CCCN(Cc2ccc(C#N)cc2)CC1 | 13.98
47 | CCOc1ccccc1N(C)Cc1nccn1C | -5.564
48 | NC(=O)CC1CCN(c2cncc(OCc3ccccc3)n2)CC1 | 92.73
49 | O=C(O)C(F)(F)F.O=C(O)C(F)(F)F.O=c1ccc2c(n1Cc1ccncc1)CCN(Cc1ccoc1)CC2 | 96.18
50 | Cc1cccc(C)c1OC1CN(C(=O)C2CCN(C(=O)N(C)C)CC2)C1 | -8.295
51 | Cc1nc(C2CCCN(C(=O)CCCOc3cccc(F)c3)C2)no1 (stereo not given) | -2.46
52 | COCCCNC(=O)Nc1ccc(OCc2noc(C3CC3)n2)cc1 | 4.086
53 | CN(C)c1nc(NCc2ccccc2Cn2cccn2)ncc1F | 5.014
54 | O=C(NCC[S+]([O-])c1ccccc1)NCC(F)(F)F (stereo not given) | -2.779
55 | COCc1nc(N(C)C)ncc1C(=O)Nc1ccn(C)n1 | 4.031
56 | Cc1c[nH]nc1C1CCCCN1C(=O)CNS(C)(=O)=O (stereo not given) | 91.22
57 | CC(C)Nc1ncnc2c1CCN(Cc1nccn1C)CC2.O=C(O)C(F)(F)F.O=C(O)C(F)(F)F | -25.56
58 | CN(C(=O)OC(C)(C)C)C1CCN(C(=O)c2ccc(Cl)o2)C1 (stereo not given) | -6.554
59 | CCc1noc(CN2CCN(Cc3cccs3)CC2)n1 | 91.28
60 | CS(=O)(=O)CCOCCNc1ccc(C(F)(F)F)cc1C#N | -20.16
61 | NC(=O)C1CN(C(=O)NCC2(c3ccc(F)cc3)CCC2)CCO1 (stereo not given) | 2.915
62 | CS(=O)(=O)CCC(=O)N1CCC(c2ccc(F)c(F)c2)CC1 | -5.239
63 | CN1CCC2(CC1)CN(C(=O)c1cccnc1)c1ccc(Cl)cc12 | 127.2
64 | CN(C)S(=O)(=O)Nc1ccc(-n2nncc2C(F)(F)F)cc1 | -14.8
65 | O=C(NCC1(O)CCC1)c1cccc(-n2cccn2)c1 | 119.5
